Laboratory results published in the OligoGym collection.

Target: EMD
Test: pooled miR-30 sensor sort-seq; sequence = guide strand
Settings: shRNA

First: TAGTAGTCGTCATTGTAGCCCT
Second: TAGGATAATAGGACAGGTCCAG
The sensor-assay potency score (higher = more potent) of the first is higher: -0.272 for the first, -0.423 for the second.

Compared with TAGTCGTCATTGTAGCCCTTGC, TAAAGCGTCCTCTTTCTTGGGA is higher in sensor-assay potency score (higher = more potent): -0.858 for the first, 0.267 for the second.

Target: EMILIN2
Test: as above
Settings: shRNA

Compared with ATAGTCATCACACTGCTGCTGG, TTTCTGATCAACAAGCTGCTTC is higher in sensor-assay potency score (higher = more potent): 0.195 for the first, 0.352 for the second.

First: TTGACCAATGTCACCATTCTTT
Second: TATTCCAGGAACTCTCTCCTGT
The sensor-assay potency score (higher = more potent) of the first is lower: -0.477 for the first, 0.252 for the second.

Compared with TTTAATTCCATCATGACCCGTT, TTCTCCGTCACATTGATCCTTG is lower in sensor-assay potency score (higher = more potent): 0.891 for the first, -0.623 for the second.
